# In PubChem BioAssay (NCI):
# This is part of a sample that, as a whole, favours compounds with a hit. Of some 83,000 tested, about 20% had one in any assay.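 Note: values are percent growth. 100 is the growth of untreated cells, values between 100 and 0 indicate rising inhibition; between -100 and 0 indicates cell death.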 A number with no mark means an inactive call. Activity calls are given as the source filed them.
# Tested on: MDA-MB-435 melanoma
# Test: NCI-60 one-dose screen, 48 h (100 = growth as untreated, 0 = no growth, -100 = all killed)
# Settings: 10 µM unless noted
# Description: Growth inhibition of the MDA-MB-435 human Melanoma tumor cell line is measured as a screen for anti-cancer activity. Cells are grown in 96 well plates and exposed to the test compound for 48 hours. Compounds are tested at a single concentration, which is 10^-5 M for most compounds. The reported endpoint is percent growth (GI% or GIPRCNT), where numbers from 0 - 100% represent growth inhibition, and numbers from -100% - 0 represent cell death. For example, a value of 40 represents 60% growth inhibition. A value of 0 means no net growth occurred over the course of the experiment. A value of -40 indicates 40% of cells at the beginning of the experiment died by the end of the experiment. A value of -100 means all cells are dead at the end of the experiment.
# NCI-60 Human Tumor Cell Lines Screen was performed using the standard one-dose NCI protocol, which is described in more detail at https://dtp.cancer.gov/discovery_development/nci-60/default.htm.
# Compounds with GIPRCNT values below 10 were considered active. Activity score was based on GIPRCNT using the following formula: […]
# Score is 0 for GIPRCNT values of 100 or above, 50 for GIPRCNT values of 0, and 100 for GIPRCNT values of -100.
row,SMILES,growth
1,O=C(/C=C/c1cn(-c2ccccc2)nc1-c1ccc(Cl)cc1)c1cc2ccccc2oc1=O,57.6%
2,O=C1c2c(c3c4ccc(Br)cc4oc3c3[nH]c4ccccc4c23)C(=O)N1CCO,59%
3,NS(=O)(=O)c1ccc(Nc2nc(N/N=C/c3ccc(F)cc3)nc(Nc3ccccc3)n2)cc1,53.5%
4,Cc1ccc(-c2cc(-c3cccc4ccccc34)n3c(n2)nc2ccccc23)cc1,65%
5,COc1ccc(OC)c(NC2=C(Cl)C(=O)C(C)=C(C)C2=O)c1,106%
6,O=C(CCCCCCN1CC(=O)N2[C@@H](c3ccc(Cl)c(F)c3)c3[nH]c4ccccc4c3C[C@H]2C1=O)NO,82.8%
7,O=C1Nc2ccc(Cl)cc2/C1=C/c1ccc(OCc2ccc(Br)cc2F)cc1,104%
8,C/C(=C(/c1ccc(O)cc1)c1ccc(OCCN2CCCC2)cc1)c1ccc(Cl)cc1,20%
9,COc1ccc(-c2nnc(/N=C3/C(=O)Nc4ccc(Br)cc43)o2)cc1,94.7%
10,CCCCCCNC(=O)Oc1ccc(/C(=C(\C)c2ccc(OC)cc2)c2ccc(OCCN(C)C)cc2)cc1,87.7%
11,CN(c1ccc(Br)cc1)S(=O)(=O)c1ccc(-c2cnc(C3CC3)o2)cc1,-12.1% (active)
12,CCN1C/C(=N\S(=O)(=O)c2ccccc2)N(CC)C1=S,101%
13,CCC(C)[C@H]1OC(=O)[C@H](C(C)C)N(C)C(=O)[C@@H](C(C)C)OC(=O)[C@H](C(C)C)N(C)C(=O)[C@@H](C(C)CC)OC(=O)[C@H](C(C)C)N(C)C1=O (stereo not given in full),16.1%
14,NS(=O)(=O)Oc1ccc2nc(Nc3ccc(F)c(F)c3)ccc2c1,89%
15,CNC(=O)c1cc(N2CCc3cc(NC(=O)Nc4ccc(Cl)c(Cl)c4)ccc32)ccn1,84.2%
16,COc1ccc2c(C3=C(c4cn(C)c5ccccc45)C(=O)NC3=O)coc2c1,6.58% (active)
17,Cc1ccc(NC(=O)c2cccc(CN3CCN(C)CC3)c2)cc1Oc1ccc(-c2[nH]nc3ncnc(N)c23)cc1,56.3%
18,COc1ccc(-c2oc3cc(O)cc(O)c3c(=O)c2OC)cc1O,-34.3% (active)
19,Nc1nc(-c2cccc([N+](=O)[O-])c2)c(N=Nc2ccccc2Cl)s1,89.5%
20,Oc1ccc(CSc2nnc(-c3ccccc3)n2-c2ccccc2)c2cccnc12,13.9%

row,SMILES,growth
1,CC(C)=CCc1c(O)c(CC=C(C)C)c2c(c1O)C(=O)C1=C[C@@H]3C[C@H]4C(C)(C)O[C@@](C/C=C(\C)C(=O)O)(C3=O)[C@@]14O2,-5.58% (active)
2,CCc1ccc(NC(=O)N[C@@H](Cc2cc(F)cc(F)c2)C(=O)N[C@@H]2C(=O)N3CCC[C@H]3C(=O)N3CCO[C@H](C)[C@H]3C(=O)N[C@@H](CO)C(=O)N3C[C@H](C)C[C@H]3C(=O)O[C@H]2C)c(F)c1,20.3%
3,CCN1C(=O)N(CC)C2SC(N/N=C/c3ccccc3F)=NC21 (stereo not given),-53.5% (active)
4,CC(=O)Oc1ccc(CCN2C(=O)CSC2=S)cc1,69.2%
5,Cc1ccc(NC(=O)N[C@@H](Cc2cc(F)cc(F)c2)C(=O)NC2C(=O)N3CCC[C@H]3C(=O)N3CCCC[C@H]3C(=O)N[C@@H](C)C(=O)N3C[C@H](C)C[C@H]3C(=O)O[C@H]2C)c(F)c1 (stereo not given in full),21.2%
6,CCOC(=O)c1nn(-c2ccccc2)c(=O)c2c(N)c(C#N)c(-c3cccs3)cc12,90.3%
7,C(=C(\C1=NCCN1)n1cnc2ccccc21)/c1ccc2ccccc2c1,25.7%
8,O=c1cc(-c2ccccc2)nc2sc(-c3c[nH]c4ccc(Br)cc34)nn12,101%
9,CCNC(=O)Oc1ccc(/C(=C(/C)c2ccc(Cl)cc2)c2ccc(OCCN(C)C)cc2)cc1,91.6%
10,CS(=O)(=O)c1ccc(-c2nn(-c3ccccc3)cc2/C=C/C(=O)c2ccc(Br)cc2)cc1,95.3%
11,O=C(NNc1nc2cc(F)c(F)cc2n2cccc12)c1ccncn1,33%
12,C#Cc1ccc(NC(=O)c2ccc(/C=C/C(=O)c3nccn3C)cc2)c(F)c1,27.9%
13,CC(C)c1nn(-c2ccccc2)c(N2CCCCC2)c1/C=N/NC(N)=S,97.5%
14,c1cncc(-c2cn3nc(-c4c[nH]c5ccccc45)sc3n2)c1,-38% (active)
15,Nc1cc(F)ccc1NC(=O)c1ccc(NC(=O)C/C=C/c2cccnc2)cn1,13.7%
16,Oc1ccc(-c2nnc(SCc3ccc(O)c4ncccc34)o2)cc1,12.3%
17,COc1ccc([C@@H]2[C@@H](O)C(=O)N2c2cc(OC)c(OC)c(OC)c2)cc1,-28.6% (active)
18,O=C(NNc1nc2cc(F)ccc2n2cncc12)c1cnccn1,25%
19,CN1CCN(c2ccc3c(C(N)=O)c(NC(=O)c4ccc(C(C)(C)C)cc4)sc3c2)CC1,95.1%
20,Brc1cccc(/C=N/Nc2nc(N/N=C/c3cccc(Br)c3)nc(N3CCOCC3)n2)c1,33.4%
